# Reference: PMC7862700, “An all-to-all approach to the identification of sequence-specific readers for epigenetic DNA modifications on cytosine”
# Experiments:
# Assay in all cases: DAPPL (digital affinity profiling via proximity ligation, sequencing); 10 mM Tris-HCl pH 7.5, 50 mM NaCl, 1 mM DTT, 4% glycerol, room temperature, 30 min; GST-TFs on glutathione beads, 16-mer random dsDNA library, 0.1% formaldehyde crosslink after washing; high values mean tight binding
# FLI1 = biological target: T1, FLI1 (Homo sapiens, UniProt Q01543 1-452); conditions: protein: recombinant; tags: N-terminal GST; dsDNA, one strand shown
# T1 sequence: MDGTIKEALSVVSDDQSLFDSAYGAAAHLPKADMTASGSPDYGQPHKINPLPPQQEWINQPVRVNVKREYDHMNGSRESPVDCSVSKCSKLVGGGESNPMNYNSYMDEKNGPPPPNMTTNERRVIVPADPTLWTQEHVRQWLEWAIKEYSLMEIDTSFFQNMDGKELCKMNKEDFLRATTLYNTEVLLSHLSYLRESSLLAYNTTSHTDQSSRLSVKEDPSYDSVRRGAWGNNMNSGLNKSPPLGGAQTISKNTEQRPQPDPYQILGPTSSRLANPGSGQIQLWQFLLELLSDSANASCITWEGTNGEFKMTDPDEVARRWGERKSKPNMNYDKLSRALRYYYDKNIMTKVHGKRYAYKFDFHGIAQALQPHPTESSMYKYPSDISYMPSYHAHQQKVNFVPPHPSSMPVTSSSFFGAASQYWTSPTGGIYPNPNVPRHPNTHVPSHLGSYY
# How it was run: (§1)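 GST fusions of human transcription factors were expressed in yeast and captured with glutathione beads. Once given DNA barcodes and pooled alongside a tag-only sample, they were incubated for 30 min at room temperature with 200 nmole of a random double-stranded 16-mer DNA library in Tris/NaCl/DTT/glycerol buffer, then washed, crosslinked (0.1% formaldehyde), proximity-ligated, PCR-amplified and sequenced on an Illumina NextSeq500. The binding signal of each hexamer is its read frequency for a factor divided by its frequency for the tag-only sample.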
# ELK1 = biological target: T2, ELK1 (Homo sapiens, UniProt P19419 1-428); conditions: protein: recombinant; tags: N-terminal GST; dsDNA, one strand shown
# T2 sequence: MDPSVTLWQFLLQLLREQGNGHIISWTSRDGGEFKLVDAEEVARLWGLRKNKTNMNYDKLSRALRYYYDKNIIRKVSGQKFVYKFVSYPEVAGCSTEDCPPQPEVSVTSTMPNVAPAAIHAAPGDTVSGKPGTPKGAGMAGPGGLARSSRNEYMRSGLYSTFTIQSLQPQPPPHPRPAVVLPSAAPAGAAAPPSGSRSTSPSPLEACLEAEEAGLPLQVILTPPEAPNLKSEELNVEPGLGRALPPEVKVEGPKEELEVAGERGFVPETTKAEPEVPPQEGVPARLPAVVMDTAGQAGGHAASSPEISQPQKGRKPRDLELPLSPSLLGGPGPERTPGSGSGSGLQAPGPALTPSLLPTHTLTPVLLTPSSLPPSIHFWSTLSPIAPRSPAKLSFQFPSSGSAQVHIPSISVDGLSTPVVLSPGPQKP
# How it was run: as §1
# GABPA = biological target: T3, GABPA (Homo sapiens, UniProt Q06546 1-454); conditions: protein: recombinant; tags: N-terminal GST; dsDNA, one strand shown
# T3 sequence: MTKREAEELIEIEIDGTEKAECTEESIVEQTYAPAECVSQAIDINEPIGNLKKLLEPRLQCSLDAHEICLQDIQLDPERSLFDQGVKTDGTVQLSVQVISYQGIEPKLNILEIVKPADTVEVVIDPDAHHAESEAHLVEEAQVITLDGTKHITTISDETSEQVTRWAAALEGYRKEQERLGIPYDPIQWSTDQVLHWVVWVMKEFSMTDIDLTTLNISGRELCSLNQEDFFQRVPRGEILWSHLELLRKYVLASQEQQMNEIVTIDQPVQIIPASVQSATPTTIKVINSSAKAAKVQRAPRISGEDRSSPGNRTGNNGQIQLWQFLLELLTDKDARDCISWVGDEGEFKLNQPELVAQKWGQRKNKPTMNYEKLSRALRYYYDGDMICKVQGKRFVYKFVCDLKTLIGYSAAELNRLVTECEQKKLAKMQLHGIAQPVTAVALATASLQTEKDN
# How it was run: as §1
# ERG = biological target: T4, ERG (Homo sapiens, UniProt P11308 1-479); conditions: protein: recombinant; tags: N-terminal GST; dsDNA, one strand shown
# T4 sequence: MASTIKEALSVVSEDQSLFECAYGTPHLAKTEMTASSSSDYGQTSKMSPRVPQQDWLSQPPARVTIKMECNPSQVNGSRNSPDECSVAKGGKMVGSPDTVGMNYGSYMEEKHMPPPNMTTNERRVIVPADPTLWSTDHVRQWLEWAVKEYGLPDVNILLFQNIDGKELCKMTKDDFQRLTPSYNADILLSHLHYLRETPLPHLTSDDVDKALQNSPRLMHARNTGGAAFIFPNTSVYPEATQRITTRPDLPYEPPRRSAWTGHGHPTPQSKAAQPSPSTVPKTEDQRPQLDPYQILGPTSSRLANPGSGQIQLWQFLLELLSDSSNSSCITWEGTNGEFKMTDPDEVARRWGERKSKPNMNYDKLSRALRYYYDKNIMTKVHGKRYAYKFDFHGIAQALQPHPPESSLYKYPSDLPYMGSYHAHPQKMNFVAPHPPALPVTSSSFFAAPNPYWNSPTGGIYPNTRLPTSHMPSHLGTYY
# How it was run: as §1
# ELF1 = ELF1 (Homo sapiens, UniProt P32519 1-619); conditions: protein: recombinant; tags: N-terminal GST; dsDNA, one strand shown
# How it was run: as §1
# EHF = biological target: T5, EHF (Homo sapiens, UniProt Q9NZC4 1-300); conditions: protein: recombinant; tags: N-terminal GST; dsDNA, one strand shown
# T5 sequence: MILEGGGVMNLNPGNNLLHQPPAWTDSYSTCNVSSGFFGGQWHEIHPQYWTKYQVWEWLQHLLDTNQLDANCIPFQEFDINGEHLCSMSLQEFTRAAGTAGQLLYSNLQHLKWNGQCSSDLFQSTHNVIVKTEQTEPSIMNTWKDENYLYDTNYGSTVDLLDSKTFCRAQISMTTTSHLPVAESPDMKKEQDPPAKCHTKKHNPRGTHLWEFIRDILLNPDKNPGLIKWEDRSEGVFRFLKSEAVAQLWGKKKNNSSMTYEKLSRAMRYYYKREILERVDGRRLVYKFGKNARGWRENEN
# How it was run: as §1
# SPI1 = SPI1 (Homo sapiens, UniProt P17947 1-270); conditions: protein: recombinant; tags: N-terminal GST; dsDNA, one strand shown
# How it was run: as §1
# SPIB = SPIB (Homo sapiens, UniProt Q01892 1-262); conditions: protein: recombinant; tags: N-terminal GST; dsDNA, one strand shown
# How it was run: as §1
# ELK3 = biological target: T6, ELK3 (Homo sapiens, UniProt P41970 1-407); conditions: protein: recombinant; tags: N-terminal GST; dsDNA, one strand shown
# T6 sequence: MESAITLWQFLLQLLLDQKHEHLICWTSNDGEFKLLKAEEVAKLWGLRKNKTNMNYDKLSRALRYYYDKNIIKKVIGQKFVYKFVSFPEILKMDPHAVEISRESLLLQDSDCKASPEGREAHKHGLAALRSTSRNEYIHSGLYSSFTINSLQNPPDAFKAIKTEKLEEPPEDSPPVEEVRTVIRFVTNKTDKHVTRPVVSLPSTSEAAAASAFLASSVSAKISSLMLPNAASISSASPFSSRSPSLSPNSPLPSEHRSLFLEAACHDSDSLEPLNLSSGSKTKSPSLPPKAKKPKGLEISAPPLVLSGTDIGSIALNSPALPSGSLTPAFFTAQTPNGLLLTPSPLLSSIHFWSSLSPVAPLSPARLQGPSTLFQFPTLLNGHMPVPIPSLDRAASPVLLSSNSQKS
# How it was run: as §1
# FEV = biological target: T7, FEV (Homo sapiens, UniProt Q99581 1-238); conditions: protein: recombinant; tags: N-terminal GST; dsDNA, one strand shown
# T7 sequence: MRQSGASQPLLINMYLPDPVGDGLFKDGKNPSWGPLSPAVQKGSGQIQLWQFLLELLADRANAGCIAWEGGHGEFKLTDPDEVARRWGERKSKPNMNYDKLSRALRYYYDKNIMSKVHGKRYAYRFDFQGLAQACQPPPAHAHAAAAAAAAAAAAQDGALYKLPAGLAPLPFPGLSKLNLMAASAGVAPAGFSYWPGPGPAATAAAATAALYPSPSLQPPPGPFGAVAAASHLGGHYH
# How it was run: as §1
# ETV5 = ETV5 (Homo sapiens, UniProt P41161 1-510); conditions: protein: recombinant; tags: N-terminal GST; dsDNA, one strand shown
# How it was run: as §1
# HSF1 = HSF1 (Homo sapiens, UniProt Q00613 1-529); conditions: protein: recombinant; tags: N-terminal GST; chain copies: 3; dsDNA, one strand shown
# How it was run: as §1
# SPIC = biological target: T8, SPIC (Homo sapiens, UniProt Q8N5J4 1-248); conditions: protein: recombinant; tags: N-terminal GST; dsDNA, one strand shown
# T8 sequence: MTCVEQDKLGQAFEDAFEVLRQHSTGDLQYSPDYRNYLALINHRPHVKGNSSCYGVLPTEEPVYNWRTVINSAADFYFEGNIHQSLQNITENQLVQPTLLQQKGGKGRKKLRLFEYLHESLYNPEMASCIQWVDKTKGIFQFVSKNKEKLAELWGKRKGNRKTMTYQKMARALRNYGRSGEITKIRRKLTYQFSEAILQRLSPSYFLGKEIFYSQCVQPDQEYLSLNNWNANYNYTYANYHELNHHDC
# How it was run: as §1
# ELF4 = ELF4 (Homo sapiens, UniProt Q99607 1-663); conditions: protein: recombinant; tags: N-terminal GST; dsDNA, one strand shown
# How it was run: as §1
# ELK4 = biological target: T9, ELK4 (Homo sapiens, UniProt P28324-2 1-405); conditions: protein: recombinant; tags: N-terminal GST; dsDNA, one strand shown
# T9 sequence: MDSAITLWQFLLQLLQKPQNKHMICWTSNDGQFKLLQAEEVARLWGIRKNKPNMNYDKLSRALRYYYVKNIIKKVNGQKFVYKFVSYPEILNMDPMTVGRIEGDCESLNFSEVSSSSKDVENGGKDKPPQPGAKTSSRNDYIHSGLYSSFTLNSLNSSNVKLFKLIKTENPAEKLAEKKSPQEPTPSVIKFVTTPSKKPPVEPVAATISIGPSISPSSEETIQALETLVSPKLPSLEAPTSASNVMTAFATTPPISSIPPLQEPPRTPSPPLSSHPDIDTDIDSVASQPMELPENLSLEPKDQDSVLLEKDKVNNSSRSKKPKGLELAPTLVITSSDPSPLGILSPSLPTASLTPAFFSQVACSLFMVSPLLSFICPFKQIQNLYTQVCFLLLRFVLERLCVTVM
# How it was run: as §1
# ETV2 = biological target: T10, ETV2 (Homo sapiens, UniProt O00321 1-342); conditions: protein: recombinant; tags: N-terminal GST; dsDNA, one strand shown
# T10 sequence: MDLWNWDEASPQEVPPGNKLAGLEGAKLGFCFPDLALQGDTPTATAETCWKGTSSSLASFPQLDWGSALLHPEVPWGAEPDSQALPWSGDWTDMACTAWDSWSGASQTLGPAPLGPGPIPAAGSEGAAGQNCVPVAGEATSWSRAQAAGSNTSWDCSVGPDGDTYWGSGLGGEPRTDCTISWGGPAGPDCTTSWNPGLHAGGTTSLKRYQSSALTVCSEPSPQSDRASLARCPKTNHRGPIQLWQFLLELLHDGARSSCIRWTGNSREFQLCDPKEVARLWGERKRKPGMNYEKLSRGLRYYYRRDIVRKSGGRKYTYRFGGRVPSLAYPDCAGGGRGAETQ
# How it was run: as §1
# ELF3 = biological target: T11, ELF3 (Homo sapiens, UniProt P78545 1-371); conditions: protein: recombinant; tags: N-terminal GST; dsDNA, one strand shown
# T11 sequence: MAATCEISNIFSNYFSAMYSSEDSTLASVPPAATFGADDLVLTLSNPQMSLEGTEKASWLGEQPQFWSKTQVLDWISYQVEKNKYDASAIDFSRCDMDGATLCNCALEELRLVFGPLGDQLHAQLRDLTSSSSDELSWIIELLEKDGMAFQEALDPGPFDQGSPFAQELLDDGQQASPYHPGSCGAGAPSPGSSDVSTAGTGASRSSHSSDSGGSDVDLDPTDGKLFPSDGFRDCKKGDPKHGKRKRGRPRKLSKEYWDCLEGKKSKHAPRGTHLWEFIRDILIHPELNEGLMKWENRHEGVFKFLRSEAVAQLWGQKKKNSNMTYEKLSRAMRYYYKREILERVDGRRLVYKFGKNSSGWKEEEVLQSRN
# How it was run: as §1
# ETV1 = ETV1 (Homo sapiens, UniProt P50549 1-477); conditions: protein: recombinant; tags: N-terminal GST; dsDNA, one strand shown
# How it was run: as §1
# Chain of ETV5 (P41161 whole entry): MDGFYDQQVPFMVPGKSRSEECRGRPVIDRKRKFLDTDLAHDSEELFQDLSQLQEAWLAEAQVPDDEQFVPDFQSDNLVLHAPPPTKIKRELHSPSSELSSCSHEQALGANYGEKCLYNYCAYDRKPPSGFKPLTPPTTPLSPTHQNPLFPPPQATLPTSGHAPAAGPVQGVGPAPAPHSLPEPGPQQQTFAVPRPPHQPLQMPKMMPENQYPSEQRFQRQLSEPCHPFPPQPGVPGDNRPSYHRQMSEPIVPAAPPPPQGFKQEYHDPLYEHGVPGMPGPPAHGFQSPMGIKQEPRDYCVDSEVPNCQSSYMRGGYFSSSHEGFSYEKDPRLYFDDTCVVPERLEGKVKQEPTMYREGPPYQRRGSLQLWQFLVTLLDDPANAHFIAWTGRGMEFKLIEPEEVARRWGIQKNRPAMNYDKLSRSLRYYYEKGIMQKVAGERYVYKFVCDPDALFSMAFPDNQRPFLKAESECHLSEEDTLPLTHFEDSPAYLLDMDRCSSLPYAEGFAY
# Chain of ETV1 (P50549 whole entry): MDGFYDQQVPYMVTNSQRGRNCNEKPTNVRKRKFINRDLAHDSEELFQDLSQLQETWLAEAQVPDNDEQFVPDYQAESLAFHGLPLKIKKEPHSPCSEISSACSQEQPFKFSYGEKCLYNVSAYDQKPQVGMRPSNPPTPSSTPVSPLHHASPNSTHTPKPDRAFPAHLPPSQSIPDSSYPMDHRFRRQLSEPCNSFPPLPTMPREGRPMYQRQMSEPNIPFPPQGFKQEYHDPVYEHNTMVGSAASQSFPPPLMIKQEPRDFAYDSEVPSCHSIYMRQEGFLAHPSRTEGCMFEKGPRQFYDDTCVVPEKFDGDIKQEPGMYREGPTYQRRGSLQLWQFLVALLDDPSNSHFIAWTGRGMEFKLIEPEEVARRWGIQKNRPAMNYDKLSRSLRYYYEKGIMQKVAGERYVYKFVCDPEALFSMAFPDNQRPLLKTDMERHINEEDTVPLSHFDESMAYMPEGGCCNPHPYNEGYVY
# Chain of ELF4 (Q99607 whole entry): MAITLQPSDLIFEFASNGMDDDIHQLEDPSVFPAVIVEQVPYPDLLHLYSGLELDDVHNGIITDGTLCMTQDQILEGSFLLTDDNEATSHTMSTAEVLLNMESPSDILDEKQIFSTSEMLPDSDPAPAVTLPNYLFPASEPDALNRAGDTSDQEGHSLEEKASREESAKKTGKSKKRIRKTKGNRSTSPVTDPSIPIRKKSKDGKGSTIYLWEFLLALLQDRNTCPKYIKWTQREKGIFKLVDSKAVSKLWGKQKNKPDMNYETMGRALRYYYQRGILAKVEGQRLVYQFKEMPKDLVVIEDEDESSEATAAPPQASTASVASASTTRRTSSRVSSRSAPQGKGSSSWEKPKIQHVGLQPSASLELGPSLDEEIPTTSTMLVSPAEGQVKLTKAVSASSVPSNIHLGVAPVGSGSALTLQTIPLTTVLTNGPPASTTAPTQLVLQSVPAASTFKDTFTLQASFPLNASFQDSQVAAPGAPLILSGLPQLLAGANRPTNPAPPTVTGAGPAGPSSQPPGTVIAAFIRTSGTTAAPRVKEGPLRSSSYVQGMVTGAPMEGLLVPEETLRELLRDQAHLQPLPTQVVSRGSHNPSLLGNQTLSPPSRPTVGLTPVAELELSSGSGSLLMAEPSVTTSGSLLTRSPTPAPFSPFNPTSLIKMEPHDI
# Chain of ELF1 (P32519 whole entry): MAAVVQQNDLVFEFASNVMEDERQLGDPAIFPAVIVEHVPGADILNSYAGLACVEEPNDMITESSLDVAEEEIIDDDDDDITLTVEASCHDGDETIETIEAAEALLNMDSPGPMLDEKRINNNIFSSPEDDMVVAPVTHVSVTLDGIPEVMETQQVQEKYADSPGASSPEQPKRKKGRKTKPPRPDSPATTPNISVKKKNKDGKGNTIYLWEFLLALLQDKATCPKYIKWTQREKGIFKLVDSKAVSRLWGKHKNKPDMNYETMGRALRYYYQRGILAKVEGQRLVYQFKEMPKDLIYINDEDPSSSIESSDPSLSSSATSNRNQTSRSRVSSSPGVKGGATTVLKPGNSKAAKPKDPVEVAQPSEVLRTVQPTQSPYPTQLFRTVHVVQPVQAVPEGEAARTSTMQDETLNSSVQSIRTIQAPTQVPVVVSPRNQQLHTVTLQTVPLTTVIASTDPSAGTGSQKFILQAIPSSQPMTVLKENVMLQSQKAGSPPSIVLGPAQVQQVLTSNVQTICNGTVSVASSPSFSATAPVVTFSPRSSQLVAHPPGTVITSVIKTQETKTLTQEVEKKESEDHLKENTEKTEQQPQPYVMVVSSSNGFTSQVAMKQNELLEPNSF
# Chain of SPIB (Q01892 whole entry): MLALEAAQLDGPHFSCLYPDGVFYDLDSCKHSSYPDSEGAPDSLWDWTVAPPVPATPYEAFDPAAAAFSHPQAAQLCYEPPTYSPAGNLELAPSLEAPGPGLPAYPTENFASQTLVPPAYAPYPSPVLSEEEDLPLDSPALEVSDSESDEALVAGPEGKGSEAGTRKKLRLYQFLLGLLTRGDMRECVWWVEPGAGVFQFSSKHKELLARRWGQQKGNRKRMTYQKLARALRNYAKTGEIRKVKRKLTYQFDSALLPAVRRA
# Chain of HSF1 (Q00613 whole entry): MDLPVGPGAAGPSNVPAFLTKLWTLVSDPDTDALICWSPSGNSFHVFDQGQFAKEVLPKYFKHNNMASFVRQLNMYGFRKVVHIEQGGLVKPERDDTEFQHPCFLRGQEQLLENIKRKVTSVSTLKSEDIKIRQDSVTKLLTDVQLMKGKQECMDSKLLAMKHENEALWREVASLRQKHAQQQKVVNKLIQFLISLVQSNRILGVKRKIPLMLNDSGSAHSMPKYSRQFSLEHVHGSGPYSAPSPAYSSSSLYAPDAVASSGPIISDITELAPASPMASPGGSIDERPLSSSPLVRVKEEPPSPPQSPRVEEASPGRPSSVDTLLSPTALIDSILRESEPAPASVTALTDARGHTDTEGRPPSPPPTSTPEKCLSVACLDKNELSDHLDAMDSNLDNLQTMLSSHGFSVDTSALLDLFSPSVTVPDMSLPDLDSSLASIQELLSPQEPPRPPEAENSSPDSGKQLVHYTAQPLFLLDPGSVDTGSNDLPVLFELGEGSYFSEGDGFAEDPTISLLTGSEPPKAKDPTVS
sequence,measurement,setting,value
GTCTCT,binding signal,FLI1,"1.41 fold enrichment (6-mer frequency, TF over GST control)"
same,binding signal,ELK1,"1.26 fold enrichment (6-mer frequency, TF over GST control)"
same,binding signal,GABPA,"1.31 fold enrichment (6-mer frequency, TF over GST control)"
same,binding signal,ERG,"1.33 fold enrichment (6-mer frequency, TF over GST control)"
same,binding signal,ELF1,"1.29 fold enrichment (6-mer frequency, TF over GST control)"
same,binding signal,EHF,"1.19 fold enrichment (6-mer frequency, TF over GST control)"
same,binding signal,SPI1,"1.32 fold enrichment (6-mer frequency, TF over GST control)"
same,binding signal,SPIB,"1.25 fold enrichment (6-mer frequency, TF over GST control)"
same,binding signal,ELK3,"1.14 fold enrichment (6-mer frequency, TF over GST control)"
same,binding signal,FEV,"1.15 fold enrichment (6-mer frequency, TF over GST control)"
same,binding signal,ETV5,"1.14 fold enrichment (6-mer frequency, TF over GST control)"
same,binding signal,HSF1,"1.12 fold enrichment (6-mer frequency, TF over GST control)"
same,binding signal,SPIC,"1.33 fold enrichment (6-mer frequency, TF over GST control)"
same,binding signal,ELF4,"1.33 fold enrichment (6-mer frequency, TF over GST control)"
same,binding signal,ELK4,"1.18 fold enrichment (6-mer frequency, TF over GST control)"
same,binding signal,ETV2,"1.24 fold enrichment (6-mer frequency, TF over GST control)"
same,binding signal,ELF3,"1.11 fold enrichment (6-mer frequency, TF over GST control)"
same,binding signal,ETV1,"1.27 fold enrichment (6-mer frequency, TF over GST control)"
